These results are taken from PubChem BioAssay (NCATS).

Records with an inconclusive call do not appear. Where a call stands in place of a potency, no number is given. Active and inactive are the calls of the source. Calls come from the whole dose curve; as a rule, active = well fitted cell-killing curve with a large enough effect; inconclusive = small, poorly fitted or top-dose-only effect, or effect the other way; inactive = flat fitted curve, though single readings scatter.
Potency is the fitted concentration of half-maximal effect.

This experiment is described as follows: qHTS for Inhibitors of ATXN expression: Validation of Cytotoxic Assay (AID 588349). Particulars: cytotoxicity counter-screen for ATXN expression inhibitors, cell viability; series mostly up to 57.1 µM. In a few lines: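 Titrated compounds are added to cultured HEK293 cells, which are then held at 37 degrees C for 72 hr; loss of intracellular ATP, measured with CellTiter Glo, indicates toxicity.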
In the case of `c1ccc([C@H]2CN3CCSC3=N2)cc1`, the Potency entry is “inactive”. The same measure for `O=C(O)COCCN1CCN(C(c2ccccc2)c2ccc(Cl)cc2)CC1` (stereo not given): “inactive”; for `N[C@@H]1CONC1=O`: “inactive”.

`Cc1oncc1C(=O)Nc1ccc(C(F)(F)F)cc1`: the Potency entry is “inactive”.

On to `CC(C)NCC(O)COc1ccc(COCCOC(C)C)cc1` (stereo not given), for which the Potency result was “inactive”. Consider `Cc1cn[nH]c1`, for which the Potency entry is “inactive”.

In the case of `CCn1cc(C(=O)O)c(=O)c2cc(F)c(N3CCNC(C)C3)c(F)c21` (stereo not given), the Potency entry was “inactive”. The result for `Cc1cnc(NC(=O)C2=C(O)c3ccccc3S(=O)(=O)N2C)s1` reads “inactive”; that for `CC(C)(C)NCC(O)c1ccc(O)c(CO)c1` (stereo not given), “inactive”; that for `CCOC(=O)C1=C[C@]2(CC)CCCN3CCc4c(n1c1ccccc41)[C@@H]32`, “inactive”.

Consider `NCCCC(N)(C(=O)O)C(F)F` (stereo not given), for which the Potency entry was “inactive”.

As for `NNCCc1ccccc1`, the Potency result was “inactive”. For `CCC(C)N(C)C(=O)c1cc2ccccc2c(-c2ccccc2Cl)n1` (stereo not given), the Potency entry is “inactive”. The same measure for `CC(C[N+](C)(C)C)OC(N)=O` (stereo not given): “inactive”; for `Cc1cccc(-c2[nH]c(C(C)(C)C)nc2-c2ccc3nccnc3c2)n1`: “inactive”. Take `Nc1ncnc2nc(-c3ccc(N4CCOCC4)nc3)cc(-c3cccc(Br)c3)c12`: the Potency result was “inactive”. The result for `Nc1ccc(S(=O)(=O)Nc2ccnn2-c2ccccc2)cc1` reads “inactive”; that for `CN1CCN(CCCN2c3ccccc3Sc3ccc(C(F)(F)F)cc32)CC1`, 28.2 µM (active); that for `CNC[C@H](O)c1cccc(O)c1`, “inactive”. Turning to `O=c1n(CCCN2CCN(c3cccc(Cl)c3)CC2)nc2ccccn12`, the Potency entry is “inactive”.

As for `Oc1ccc(C2CNCCc3c2cc(O)c(O)c3Cl)cc1` (stereo not given), the Potency result was “inactive”. Turning to `O=C(Nc1nc2ccccc2n1CCN1CCOCC1)c1cccc([N+](=O)[O-])c1`, the Potency entry was “inactive”.

As for `OC(CN1CCC(Cc2ccc(F)cc2)CC1)c1ccc(Cl)cc1` (stereo not given), the Potency entry was “inactive”. The same measure for `Nc1nc2c(ncn2COCCO)c(=O)[nH]1`: “inactive”; for `CCCCNc1cc(C(=O)O)cc(S(N)(=O)=O)c1Oc1ccccc1`: “inactive”.
